# Source: the supplement of paper PMC9023506
# Where a name gives a salt, the structure may show the parent alone.
# Tests used:
# Settings in all cases: 10 µM; exposure time: 3 h pre-incubation + 3 h imaging
# [1] = system: Danio rerio larvae (5 dpf); test: habituation to 1-s acoustic pulses, difference vs DMSO (percentage points (treated minus DMSO)); higher = more of the behaviour than the DMSO vehicle control
# Summary of the method: (§1)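 Library drugs were diluted 1000× from DMSO stocks into egg water to reach 10 µM and applied to 5-dpf wild-type zebrafish larvae in 96-well ProxiPlates, 48 larvae per drug. The larvae stayed exposed for 3 h before imaging and for the 3 h of imaging at 28.5 °C. Behaviour scores, given in percentage points, are the treated mean minus the vehicle mean for movement and upper-half location.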
# [2] = system: Danio rerio larvae (5 dpf); test: optomotor response to red moving lines, difference vs DMSO (percentage points (treated minus DMSO)); higher = more of the behaviour than the DMSO vehicle control
# Summary of the method: as §1
# [3] = system: Danio rerio larvae (5 dpf); test: optomotor response to blue moving lines, difference vs DMSO (percentage points (treated minus DMSO)); higher = more of the behaviour than the DMSO vehicle control
# Summary of the method: as §1
# [4] = system: Danio rerio larvae (5 dpf); test: optomotor response to fast red moving lines, difference vs DMSO (percentage points (treated minus DMSO)); higher = more of the behaviour than the DMSO vehicle control
# Summary of the method: as §1
# [5] = system: Danio rerio larvae (5 dpf); test: activity during first hour (no stimuli), difference vs DMSO (percentage points (treated minus DMSO)); higher = more of the behaviour than the DMSO vehicle control
# Summary of the method: as §1
# [6] = system: Danio rerio larvae (5 dpf); test: excitability to 1-s acoustic pulses, difference vs DMSO (percentage points (treated minus DMSO)); higher = more of the behaviour than the DMSO vehicle control
# Summary of the method: as §1
# [7] = system: Danio rerio larvae (5 dpf); test: optomotor response to green moving lines, difference vs DMSO (percentage points (treated minus DMSO)); higher = more of the behaviour than the DMSO vehicle control
# Summary of the method: as §1
# [8] = system: Danio rerio larvae (5 dpf); test: startle response to 20-s acoustic pulses, difference vs DMSO (percentage points (treated minus DMSO)); higher = more of the behaviour than the DMSO vehicle control
# Summary of the method: as §1
# [9] = system: Danio rerio larvae (5 dpf); test: activity during period 15 (no stimuli), difference vs DMSO (percentage points (treated minus DMSO)); higher = more of the behaviour than the DMSO vehicle control
# Summary of the method: as §1
structure (smiles),measurement,setting,value
C/C(O)=C(\C#N)C(=O)Nc1ccc(C(F)(F)F)cc1 [Teriflunomide],habituation to 1-s acoustic pulses,[1],-1.26
same,optomotor response to red moving lines,[2],-3.45
same,optomotor response to blue moving lines,[3],-8.25
same,optomotor response,[4],-7.56
CC(C)(C(=O)c1cccnc1)c1cccnc1 [Metyrapone],habituation to 1-s acoustic pulses,[1],-0.218
same,activity during first hour,[5],-5.92
CCOC(=O)C1=C(COCCN)NC(C)=C(C(=O)OC)C1c1ccccc1Cl (centres undefined) [Amlodipine besylate],habituation to 1-s acoustic pulses,[1],-2.17
same,excitability to 1-s acoustic pulses,[6],-1.57
same,activity during first hour,[5],2.38
same,optomotor response to green moving lines,[7],-4.86
same,startle response to 20-s acoustic pulses,[8],0.195
Cc1nc(Nc2ncc(C(=O)Nc3c(C)cccc3Cl)s2)cc(N2CCN(CCO)CC2)n1 [Dasatinib],habituation to 1-s acoustic pulses,[1],-0.705
same,excitability to 1-s acoustic pulses,[6],16.9
same,activity during first hour,[5],-11.4
same,optomotor response,[4],-12.1
COc1cc([C@@H]2c3cc4c(cc3[C@@H](O[C@@H]3O[C@@H]5CO[C@@H](C)O[C@H]5[C@H](O)[C@H]3O)[C@H]3COC(=O)[C@H]23)OCO4)cc(OC)c1O [Etoposide],optomotor response to red moving lines,[2],2.25
same,optomotor response to blue moving lines,[3],6.33
CCCc1nc2c(C)cc(-c3nc4ccccc4n3C)cc2n1Cc1ccc(-c2ccccc2C(=O)O)cc1 [Telmisartan],optomotor response to red moving lines,[2],-8.2
same,activity during period 15,[9],-7.63
same,optomotor response to blue moving lines,[3],8.47
same,optomotor response to green moving lines,[7],-3.99
CCC(C)(C)C(=O)O[C@H]1C[C@@H](C)C=C2C=C[C@H](C)[C@H](CC[C@@H]3C[C@@H](O)CC(=O)O3)[C@H]21 [Simvastatin],excitability to 1-s acoustic pulses,[6],8.31
same,activity during first hour,[5],7.12
same,optomotor response to green moving lines,[7],4.17
same,startle response to 20-s acoustic pulses,[8],3.9
C#C[C@]1(O)CC[C@H]2[C@@H]3CCC4=CC(=O)CC[C@@H]4[C@H]3CC[C@@]21CC [Levonorgestrel],habituation to 1-s acoustic pulses,[1],-7.34
same,activity during period 15,[9],-6.07
same,activity during first hour,[5],-8.15
CC(C)(C)NC(=O)[C@@H]1C[C@@H]2CCCC[C@@H]2CN1C[C@@H](O)[C@H](Cc1ccccc1)NC(=O)[C@H](CC(N)=O)NC(=O)c1ccc2ccccc2n1 [Saquinavir mesylate],activity during first hour,[5],-9.81
same,optomotor response to green moving lines,[7],-3.04
same,startle response to 20-s acoustic pulses,[8],0.0193
CC(=O)NC[C@H]1CN(c2ccc(N3CCOCC3)c(F)c2)C(=O)O1 [Linezolid],habituation to 1-s acoustic pulses,[1],-2.78
same,activity during first hour,[5],3.81
CC(C)c1nc(N(C)S(C)(=O)=O)nc(-c2ccc(F)cc2)c1/C=C/[C@@H](O)C[C@@H](O)CC(=O)O [Rosuvastatin calcium],excitability to 1-s acoustic pulses,[6],-0.497
same,optomotor response to red moving lines,[2],7.07
same,optomotor response to blue moving lines,[3],10.7
same,optomotor response to green moving lines,[7],2.28
same,optomotor response,[4],11.1
NS(=O)(=O)c1cc2c(cc1Cl)NC(C1CC3C=CC1C3)NS2(=O)=O (centres undefined) [Cyclothiazide],activity during first hour,[5],0.422
same,optomotor response,[4],-3.47
O=C(Nc1c(Cl)cncc1Cl)c1ccc(OC(F)F)c(OCC2CC2)c1 [Roflumilast],optomotor response to red moving lines,[2],0.247
same,optomotor response to blue moving lines,[3],-1.76
same,optomotor response,[4],-10.8
CN1CC[C@@H](NC(=O)Nc2ccc(C#N)cc2)C[C@@H]1c1nc2ccccc2[nH]1,excitability to 1-s acoustic pulses,[6],7.99
same,activity during first hour,[5],-8.92
same,optomotor response to green moving lines,[7],-5.63
same,startle response to 20-s acoustic pulses,[8],-5.85
Nc1cc(N2CCCCC2)nc(N)[n+]1[O-] [Minoxidil],optomotor response to red moving lines,[2],-13.4
same,optomotor response to blue moving lines,[3],-6.76
same,startle response to 20-s acoustic pulses,[8],-2.65
same,optomotor response,[4],2.09
COc1cc2nccc(Oc3ccc(NC(=O)C4(C(=O)Nc5ccc(F)cc5)CC4)cc3)c2cc1OC,optomotor response to red moving lines,[2],-13.9
CC(C)c1ccc2oc3nc(N)c(C(=O)O)cc3c(=O)c2c1 [Amlexanox],habituation to 1-s acoustic pulses,[1],-1.39
same,excitability to 1-s acoustic pulses,[6],6.32
same,optomotor response to red moving lines,[2],-3.59
same,activity during period 15,[9],7.93
same,optomotor response to blue moving lines,[3],5.97
same,optomotor response to green moving lines,[7],-0.74
same,startle response to 20-s acoustic pulses,[8],0.978
CC#C[C@]1(O)CC[C@H]2[C@@H]3CCC4=CC(=O)CCC4=C3[C@@H](c3ccc(N(C)C)cc3)C[C@@]21C [Mifepristone],excitability to 1-s acoustic pulses,[6],5.32
same,optomotor response to red moving lines,[2],3.5
same,activity during period 15,[9],-2.26
same,optomotor response to blue moving lines,[3],11
same,optomotor response to green moving lines,[7],11
same,startle response to 20-s acoustic pulses,[8],0.769
CC(C)Nc1cccnc1N1CCN(C(=O)c2cc3cc(NS(C)(=O)=O)ccc3[nH]2)CC1 [Delavirdine mesylate],excitability to 1-s acoustic pulses,[6],0.884
same,optomotor response to red moving lines,[2],-0.668
same,activity during period 15,[9],-4.9
same,optomotor response to blue moving lines,[3],-0.42
same,optomotor response,[4],-17
CC(=O)Oc1cc2c(s1)CCN(C(C(=O)C1CC1)c1ccccc1F)C2 (centres undefined) [Prasugrel],habituation to 1-s acoustic pulses,[1],2.1
same,optomotor response to red moving lines,[2],5.97
same,optomotor response to blue moving lines,[3],3.83
same,startle response to 20-s acoustic pulses,[8],-10.9
same,optomotor response,[4],-8.05
CC(c1cc2ccccc2s1)N(O)C(N)=O (centres undefined) [Zileuton],habituation to 1-s acoustic pulses,[1],7.12
same,activity during first hour,[5],-0.123
CCCCC1=NC2(CCCC2)C(=O)N1Cc1ccc(-c2ccccc2-c2nnn[nH]2)cc1 [Irbesartan],habituation to 1-s acoustic pulses,[1],1.51
same,activity during first hour,[5],3.29
C[C@@H](O[C@H]1OCCN(Cc2n[nH]c(=O)[nH]2)[C@H]1c1ccc(F)cc1)c1cc(C(F)(F)F)cc(C(F)(F)F)c1 [Aprepitant],excitability to 1-s acoustic pulses,[6],8.09
same,optomotor response to red moving lines,[2],-4.19
same,activity during period 15,[9],-7.86
same,optomotor response,[4],7.32
Cc1cccc(CN2CCN(C(c3ccccc3)c3ccc(Cl)cc3)CC2)c1 (centres undefined) [Meclizine dihydrochloride],optomotor response to blue moving lines,[3],-6.39
